# Assay outcomes: PubChem BioAssay, National Center for Advancing Translational Sciences (NCATS)
# Shown are actives, neighbours in structure and some others; about 12% of the full set was active somewhere.
# Shiga inhibitor: Shiga toxin inhibition. Vero cells, Shiga toxin protein synthesis inhibition reporter. inhibition, % at 38.7 µM. hit rate 9.2% among 290,000. AID 2315; in the data active = inhibition mostly above about 28%, no sharp cut-off; inactive = mostly below about 43%; note: 0% is about no effect
# SARS PLP yeast: blocks SARS-CoV papain-like protease in a yeast assay; Potency, µM (series often up to 32.9 µM), for inactives: at the top dose activity, positive = growth rescue, actives largely listed as activators; AID 485353; S. cerevisiae expressing SARS-CoV PLpro, growth rescue; hit rate 0.19% among 330,000; note: potency is the fitted concentration of half-maximal effect; 0% is about no effect; nearly all actives have a fitted effect of over 55% in size
# NS1 function inh: inhibitors of influenza NS1 protein function; Potency, µM (series often up to 46.1 µM), without a hit: at the highest dose activity, positive = more growth; hit rate 0.4% among 270,000; note: potency is the fitted concentration of half-maximal effect; actives are rising curves; nearly all actives have a fitted effect of over 50% in size
#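 In this qHTS, NS1 from influenza A is expressed in budding yeast, where it slows growth. Cells are switched from glucose to 2% galactose medium (pH 6.0, -URA), treated with compound, and growth recovery is read at OD600.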
# CHX counter: counter-screen hit for Shiga toxin inhibitors, cycloheximide. max response, %. AID 2314. cell reporter, cycloheximide protein synthesis inhibition counterscreen. hit rate 12% among 300,000; in the data active = max response mostly above about 13%, no sharp cut-off; inactive = mostly below about 14%; note: read at 38.3 µM for the half of the compounds with a filed dose; 0% is about no effect
# The depositor's hits bear a star; ? = inconclusive; . = not tested or not shown. Unless noted, calls come from the whole dose curve.
SMILES,Shiga inhibitor,SARS PLP yeast,NS1 function inh,CHX counter
CCN(CC)C(=O)Oc1ccc2ccccc2c1Cl,80.0*,1.0%,-9.2%,43.1*
CCCn1cc(SCC(=O)NCc2ccco2)c2ccccc21,15.6,-5.0%,-71.8%,8.7
COc1ccc2cc(CCNC(=O)c3ccco3)c(=O)[nH]c2c1,95.1*,28.6%,?,58.2*
CCN1C(=O)[C@@H]2Cc3c([nH]c4ccccc34)C(c3ccc(OC)cc3)N2C1=S (stereo not given in full),32.4*,-1.2%,7.9%,21.5*
O=C(C1CCC1)N1CCN(S(=O)(=O)c2ccc(F)cc2)CC1,.,1.9%,.,.
Cc1ccc(C)c(C2=NNC(=NCc3ccccc3)SC2)c1,32.0*,-2.6%,.,25.3
Cc1ccn2c(c1)nc(=S)n2C(=O)c1ccccc1,121.1*,-26.4%,-15.5%,114.2*
C=CCn1cnc2c(nnn2-c2ccc(C)c(C)c2)c1=O,88.0*,-2.2%,.,40.1*
CC(C)CN(CCNC(=O)CN1N=C(c2ccc(Cl)cc2)CCC1=O)CC(C)C,-2.8,1.2%,4.7%,-1.0
O=C(NCC(c1ccco1)N1CCOCC1)c1ccc(C(F)(F)F)cc1 (stereo not given),.,-0.9%,.,.
CC(=O)N1CCC(=O)Nc2ccc([N+](=O)[O-])cc21,-1.7,11.4%,.,-7.4
O=C(OCc1nnc(-c2ccccc2)o1)c1cc(F)c(F)cc1Cl,-2.8,-2.2%,-5.1%,2.8
COc1ccc(Nc2nc(-c3ccncc3)nc3ccccc23)cc1,-5.0,2.4%,-0.6%,-5.1
CC1(c2ccc(Cl)cc2)NC(=O)N(CC(=O)NCCC2=CCCCC2)C1=O (stereo not given),.,2.7%,.,.
CCN1CCN=C1Nc1ccccc1,.,-26.0%,.,.
Cc1n[nH]c(C)c1N1C(=O)c2cccc3c(N4CCCCCC4)ccc(c23)C1=O,-18.6,-2.1%,-9.0%,1.5
C/C(CCC(=O)OC[C@H]1O[C@H](C#Cc2ccccc2)C=C[C@@H]1Oc1ccc(C)cc1)=N\O[C@@H](C)CN1CCCCc2nc(C)c(C)cc21,50.3,-5.8%,-0.4%,-1.0
Cc1ccc(O)c(-c2cc(-c3ccc(F)cc3)no2)c1,121.7*,-2.5%,-26.7%,37.2*
CCOc1cccc(C(=O)Nc2ccc3c(c2)OCCO3)c1,37.3,-5.0%,-17.2%,36.3*
Cc1cc(Br)c(NC(=O)C(C)Sc2nnnn2C)c(Br)c1 (stereo not given),.,4.7%,.,.
Brc1ccc(-c2nc(-c3ccncc3)no2)cc1,25.0,-4.4%,2.0%,7.0
COc1ccc(S(=O)(=O)N2CCC(C(=O)NCC3CCCO3)CC2)cc1 (stereo not given),51.2*,9.4%,-20.8%,7.7
Cc1cc2ncc(S(C)(=O)=O)c(N)n2n1,7.9,0.7%,.,4.3
CC(=O)Nc1ccc(SCC(=O)Nc2oc(C)c3c(C)n[nH]c(=O)c23)cc1,.,-4.1%,.,.
CC(=O)c1ccc(NC(=O)C2=CC(c3ccco3)=NS(=O)(=O)N2C)cc1,26.8,-1.3%,8.4%,14.7*
SMILES,Shiga inhibitor,SARS PLP yeast,NS1 function inh,CHX counter
CCOc1ccccc1NC(=O)Nc1ccc2c(c1)CCC2,53.5*,1.2%,-2.8%,38.8*
CSc1ccccc1C(=O)Nc1ccc2c(c1)OCCO2,64.4,.,-10.2%,22.9
COc1ccc(-c2cc(CCCC(=O)NCc3ccccn3)no2)cc1,21.1,-7.1%,-8.1%,34.4*
COC(=O)c1cccc(C(=O)Nc2ccc(C)cc2)n1,79.8*,-10.8%,-18.1%,44.9*
Cc1nc2ccccc2c(=O)n1/N=C/c1ccccc1Cl,72.0*,-4.8%,-30.2%,32.7*
Cc1oc(C(C)(C)C)cc1C(=O)Nc1cccc(C(=O)O)c1,79.6*,17.0%,11.9%,37.1*
Cc1nc(NC(=O)c2ccccc2)sc1-c1csc(Nc2ccc(C(=O)O)cc2)n1,2.1,-3.6%,1.8%,10.1*
CC(C)c1ccc(C(=O)NN2C(=O)C3CCCCC3C2=O)cc1 (stereo not given),96.3*,3.2%,3.5%,49.8*
O=C(c1ccc(F)cc1)c1c[nH]c(C(=O)NCc2ccco2)c1,1.9,2.3%,11.6%,2.0
CCCc1nc2c(sc3nc4c(cc32)COC(C)(C)C4)c(=O)n1Cc1ccco1,-3.6,-1.8%,-40.2%,0.9
C/C(=N\O)C(C)(C)Nc1ccc(Br)cc1,7.9,-11.7%,-0.9%,2.3
Cc1ccccc1-c1cc(-c2ccccc2O)on1,75.6*,-37.8%,-75.0%,51.5*
Cc1ccccc1NC(=O)c1ccc2nccnc2c1,24.0,0.4%,-7.1%,9.0
CC(C)c1nnc(NC(=O)CCC(=O)NCc2ccc3c(c2)OCO3)s1,-1.8,7.8%,4.3%,-2.9
Cc1c(-c2csc(N)n2)c2ccccc2n1C,1.7,0.7%,10.8%,-2.8
COc1ccc(CN2C(=O)c3cccnc3C2=O)cc1S(=O)(=O)N1CCCCC1C (stereo not given),-4.1,1.5%,1.8%,7.1
CC(=Nc1cc(C(=O)c2ccccc2)ccc1N)C1=C(O)CC(C)(C)CC1=O,124.6*,-4.3%,.,29.2*
O=[N+]([O-])c1cc2c(cc1CN1CCN(c3ccccc3)CC1)OCO2,.,-1.9%,24.7%,34.9*
